Measurements published in the supplement of paper PMC10849652.
Of roughly 8,800 targets only a part is listed; those with a hit were picked by preference. About 0.5% of all pairs of compound and target were hits. Unmarked numbers belong to inactive results.

Compound: Cc1cn(-c2cc(NC(=O)c3ccc(C)c(Nc4nccc(-c5cccnc5)n4)c3)cc(C(F)(F)F)c2)cn1 [nilotinib]
Test: log2 fold change, soluble protein after heating vs DMSO (PISA); higher = thermal stabilisation; K562 lysate, 10 uM; active = over 0.2 and 3.5 SD of the protein, either way, in both replicates (recomputed)
Summary of the method: (§1)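 K562 pellets were dounce-homogenised in PBS pH 7.4 with 1 mM MgCl2, and the crude extract at 1 mg/mL protein was treated with 10 μM compound for 30 min. Aliquots were heated for 3 min across 48°C-58°C, pooled, and brought to 0.5% NP-40 at 4°C; soluble protein was the supernatant after 21,000xg for 90 min. Soluble protein was quantified by TMTpro 16plex LC-MS/MS with channel sums equalised, and reported as log2 fold change in thermal stability against DMSO controls, with values from duplicates.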

UniProt O15027, sequence (O15027 whole entry, looked up): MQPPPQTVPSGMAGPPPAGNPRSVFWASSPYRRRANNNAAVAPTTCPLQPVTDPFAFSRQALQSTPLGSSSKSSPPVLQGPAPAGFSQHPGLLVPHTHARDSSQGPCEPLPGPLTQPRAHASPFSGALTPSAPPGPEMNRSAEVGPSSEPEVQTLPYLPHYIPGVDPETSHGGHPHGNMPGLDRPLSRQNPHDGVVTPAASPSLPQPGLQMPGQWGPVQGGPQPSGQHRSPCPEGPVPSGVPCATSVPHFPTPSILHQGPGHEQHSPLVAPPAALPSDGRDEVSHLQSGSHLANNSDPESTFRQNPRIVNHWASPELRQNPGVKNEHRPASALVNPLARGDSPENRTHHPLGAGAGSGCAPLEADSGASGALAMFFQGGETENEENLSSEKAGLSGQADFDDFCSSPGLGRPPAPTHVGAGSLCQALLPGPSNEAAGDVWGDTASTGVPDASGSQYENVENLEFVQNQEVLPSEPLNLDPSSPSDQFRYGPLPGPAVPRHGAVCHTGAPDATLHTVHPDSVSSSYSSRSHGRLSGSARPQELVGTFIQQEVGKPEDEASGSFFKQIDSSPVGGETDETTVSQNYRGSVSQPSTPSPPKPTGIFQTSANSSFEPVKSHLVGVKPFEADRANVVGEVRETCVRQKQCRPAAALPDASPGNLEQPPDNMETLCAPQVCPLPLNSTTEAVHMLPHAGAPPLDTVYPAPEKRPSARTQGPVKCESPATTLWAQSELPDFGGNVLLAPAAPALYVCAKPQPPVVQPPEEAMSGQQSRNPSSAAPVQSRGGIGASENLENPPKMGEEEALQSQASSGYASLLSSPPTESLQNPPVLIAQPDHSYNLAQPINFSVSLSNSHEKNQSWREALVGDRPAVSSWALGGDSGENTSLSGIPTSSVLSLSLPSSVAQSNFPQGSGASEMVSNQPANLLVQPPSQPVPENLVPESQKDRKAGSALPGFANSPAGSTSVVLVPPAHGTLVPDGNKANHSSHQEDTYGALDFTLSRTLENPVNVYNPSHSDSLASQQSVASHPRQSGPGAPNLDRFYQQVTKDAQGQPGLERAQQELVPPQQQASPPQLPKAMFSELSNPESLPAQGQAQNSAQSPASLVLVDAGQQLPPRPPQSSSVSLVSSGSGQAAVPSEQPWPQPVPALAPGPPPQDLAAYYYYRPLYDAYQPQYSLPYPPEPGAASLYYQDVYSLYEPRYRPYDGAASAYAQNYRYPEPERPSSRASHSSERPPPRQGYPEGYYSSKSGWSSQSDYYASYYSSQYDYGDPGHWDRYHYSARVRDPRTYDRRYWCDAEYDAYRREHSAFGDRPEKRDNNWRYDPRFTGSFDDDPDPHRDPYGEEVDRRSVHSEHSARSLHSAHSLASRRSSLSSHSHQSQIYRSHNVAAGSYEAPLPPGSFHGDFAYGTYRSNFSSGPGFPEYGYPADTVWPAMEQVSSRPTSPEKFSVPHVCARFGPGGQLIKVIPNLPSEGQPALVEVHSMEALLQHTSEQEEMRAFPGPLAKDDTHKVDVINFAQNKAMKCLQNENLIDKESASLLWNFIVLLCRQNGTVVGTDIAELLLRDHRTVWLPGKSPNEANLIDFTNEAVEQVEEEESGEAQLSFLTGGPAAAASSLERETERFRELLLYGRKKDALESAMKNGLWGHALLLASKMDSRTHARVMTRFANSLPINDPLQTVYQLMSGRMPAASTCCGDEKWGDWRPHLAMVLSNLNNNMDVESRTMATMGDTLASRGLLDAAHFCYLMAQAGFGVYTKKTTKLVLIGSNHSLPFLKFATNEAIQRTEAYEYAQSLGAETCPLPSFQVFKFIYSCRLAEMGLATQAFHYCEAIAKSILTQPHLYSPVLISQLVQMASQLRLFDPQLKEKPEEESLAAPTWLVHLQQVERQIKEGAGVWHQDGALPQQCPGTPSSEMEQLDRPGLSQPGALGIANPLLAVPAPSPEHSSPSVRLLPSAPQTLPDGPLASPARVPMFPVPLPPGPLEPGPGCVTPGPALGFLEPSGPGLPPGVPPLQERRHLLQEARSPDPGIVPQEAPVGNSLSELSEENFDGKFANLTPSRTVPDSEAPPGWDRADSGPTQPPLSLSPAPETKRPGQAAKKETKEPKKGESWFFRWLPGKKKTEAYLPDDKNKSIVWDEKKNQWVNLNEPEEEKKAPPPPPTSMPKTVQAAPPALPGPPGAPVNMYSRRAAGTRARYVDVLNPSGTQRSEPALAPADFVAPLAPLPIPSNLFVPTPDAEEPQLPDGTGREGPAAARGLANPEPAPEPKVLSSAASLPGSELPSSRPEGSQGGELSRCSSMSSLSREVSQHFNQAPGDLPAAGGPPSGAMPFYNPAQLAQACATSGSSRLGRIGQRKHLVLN
UniProt Q86U06, sequence (Q86U06 whole entry, looked up): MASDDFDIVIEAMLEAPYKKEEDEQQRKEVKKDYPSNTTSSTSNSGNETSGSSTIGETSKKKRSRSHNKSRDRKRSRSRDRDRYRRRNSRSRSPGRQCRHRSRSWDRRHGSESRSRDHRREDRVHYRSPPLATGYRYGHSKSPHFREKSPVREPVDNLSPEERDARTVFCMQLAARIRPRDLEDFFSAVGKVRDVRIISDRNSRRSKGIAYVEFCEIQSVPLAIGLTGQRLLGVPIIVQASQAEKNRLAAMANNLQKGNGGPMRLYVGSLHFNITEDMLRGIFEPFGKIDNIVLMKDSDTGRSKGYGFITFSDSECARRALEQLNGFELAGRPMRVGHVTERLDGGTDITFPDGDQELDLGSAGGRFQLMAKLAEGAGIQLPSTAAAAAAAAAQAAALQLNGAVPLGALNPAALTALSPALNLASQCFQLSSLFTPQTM
UniProt Q8TC12, sequence (Q8TC12 whole entry, looked up): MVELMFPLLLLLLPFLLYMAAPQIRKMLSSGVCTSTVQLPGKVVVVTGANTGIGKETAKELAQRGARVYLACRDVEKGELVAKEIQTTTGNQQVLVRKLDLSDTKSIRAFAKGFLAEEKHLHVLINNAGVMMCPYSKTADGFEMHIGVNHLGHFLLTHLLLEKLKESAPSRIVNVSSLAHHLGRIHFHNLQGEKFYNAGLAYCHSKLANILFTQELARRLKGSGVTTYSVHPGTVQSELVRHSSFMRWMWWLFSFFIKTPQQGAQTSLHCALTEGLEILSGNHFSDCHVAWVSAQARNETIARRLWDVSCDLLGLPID
UniProt P11233, sequence (P11233 whole entry, looked up): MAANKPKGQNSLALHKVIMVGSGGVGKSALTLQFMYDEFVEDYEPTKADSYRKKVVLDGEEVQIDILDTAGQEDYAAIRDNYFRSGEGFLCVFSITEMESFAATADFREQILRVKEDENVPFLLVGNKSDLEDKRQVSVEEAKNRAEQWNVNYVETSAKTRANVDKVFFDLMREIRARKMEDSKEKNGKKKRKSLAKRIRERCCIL
UniProt P51159, sequence (P51159 whole entry, looked up): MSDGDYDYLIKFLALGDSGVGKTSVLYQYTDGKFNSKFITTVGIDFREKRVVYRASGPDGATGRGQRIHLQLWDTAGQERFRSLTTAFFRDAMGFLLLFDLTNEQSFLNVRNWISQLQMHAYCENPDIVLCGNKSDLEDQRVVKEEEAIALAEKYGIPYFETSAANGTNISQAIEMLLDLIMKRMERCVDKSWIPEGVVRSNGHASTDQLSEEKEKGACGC
UniProt Q8WWV3, sequence (Q8WWV3 whole entry, looked up): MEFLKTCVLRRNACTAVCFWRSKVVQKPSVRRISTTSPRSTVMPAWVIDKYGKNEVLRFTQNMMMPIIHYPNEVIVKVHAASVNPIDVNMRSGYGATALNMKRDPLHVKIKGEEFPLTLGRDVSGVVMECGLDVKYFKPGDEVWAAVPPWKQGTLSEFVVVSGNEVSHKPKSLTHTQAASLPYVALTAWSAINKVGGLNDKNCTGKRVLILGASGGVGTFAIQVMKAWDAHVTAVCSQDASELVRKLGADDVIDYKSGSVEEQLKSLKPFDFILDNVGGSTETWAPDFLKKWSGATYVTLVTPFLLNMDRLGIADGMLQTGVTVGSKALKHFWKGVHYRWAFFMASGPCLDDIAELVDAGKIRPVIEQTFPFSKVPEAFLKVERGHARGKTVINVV
UniProt P23443, sequence (P23443 whole entry, looked up): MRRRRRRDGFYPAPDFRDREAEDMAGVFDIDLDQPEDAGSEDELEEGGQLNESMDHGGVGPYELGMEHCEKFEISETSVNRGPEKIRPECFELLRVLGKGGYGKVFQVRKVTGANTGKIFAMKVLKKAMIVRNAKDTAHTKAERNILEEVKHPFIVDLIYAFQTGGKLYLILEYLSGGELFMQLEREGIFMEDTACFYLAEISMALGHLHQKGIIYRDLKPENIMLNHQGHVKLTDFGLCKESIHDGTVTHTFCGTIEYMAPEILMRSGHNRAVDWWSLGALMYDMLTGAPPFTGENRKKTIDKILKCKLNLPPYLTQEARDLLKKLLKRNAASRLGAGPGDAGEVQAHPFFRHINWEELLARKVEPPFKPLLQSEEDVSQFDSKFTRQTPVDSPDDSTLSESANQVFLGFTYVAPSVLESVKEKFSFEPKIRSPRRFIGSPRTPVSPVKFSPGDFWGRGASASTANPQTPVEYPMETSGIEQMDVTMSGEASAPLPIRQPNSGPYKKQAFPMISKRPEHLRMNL
UniProt Q9NR31, sequence (Q9NR31 whole entry, looked up): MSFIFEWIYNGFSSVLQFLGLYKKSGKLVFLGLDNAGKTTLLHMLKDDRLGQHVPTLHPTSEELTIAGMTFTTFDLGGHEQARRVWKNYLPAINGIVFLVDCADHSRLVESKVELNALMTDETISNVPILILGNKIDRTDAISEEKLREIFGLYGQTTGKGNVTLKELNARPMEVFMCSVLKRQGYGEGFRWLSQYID
UniProt P35250, sequence (P35250 whole entry, looked up): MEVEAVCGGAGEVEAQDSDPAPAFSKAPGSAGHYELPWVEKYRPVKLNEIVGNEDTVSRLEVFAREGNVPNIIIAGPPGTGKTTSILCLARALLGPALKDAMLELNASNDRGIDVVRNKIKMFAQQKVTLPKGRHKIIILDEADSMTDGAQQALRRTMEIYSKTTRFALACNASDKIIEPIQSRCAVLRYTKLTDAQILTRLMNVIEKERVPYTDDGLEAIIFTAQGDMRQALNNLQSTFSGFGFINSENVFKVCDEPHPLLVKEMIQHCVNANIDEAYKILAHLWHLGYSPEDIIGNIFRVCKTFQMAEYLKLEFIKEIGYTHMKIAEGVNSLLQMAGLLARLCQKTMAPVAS

Target | log2 fold change
RAPGEF2, A0A2R8YGD3 | -0.032
RAB27A (UniProt P51159) | -0.018
RPL31 (UniProt P62899) | 0.007
RBBP7 isoform 2 (UniProt Q16576) | 0.013
RAP1GAP isoform 4 (UniProt P47736) | -0.002
RBM22 (UniProt Q9NW64) | -0.045
RABGGTB (UniProt P53611) | 0.005
RNF113A (UniProt O15541) | 0.003
RPS6KA3 (UniProt P51812) | -0.02
SERINC3 (UniProt Q13530) | 0.022
RRM1 (UniProt P23921) | -0.003
RDH11 (UniProt Q8TC12) | 0.034
RABEPK (UniProt Q7Z6M1) | -0.003
RAE1 (UniProt P78406) | -0.093
RNPC3 (UniProt Q96LT9) | -0.104
SAR1A (UniProt Q9NR31) | 0.145
SCML2 (UniProt Q9UQR0) | 0.042

Target | log2 fold change
RIOK3 (UniProt O14730) | 0.017
RBM23 isoform 2 (UniProt Q86U06) | 0.172
RAF1 isoform 2 (UniProt P04049) | 0.054
RTN4IP1 (UniProt Q8WWV3) | -0.056
RAD54L2 (UniProt Q9Y4B4) | -0.037
RAP1B (UniProt F5GZG1) | 0.012
RFC2 (UniProt P35250) | 0.005
RBBP7 (UniProt Q16576) | -0.02
RIPK1 (UniProt Q13546) | -0.053
SDHC (UniProt Q99643) | -0.009
RPS6KB1 (UniProt P23443) | -0.034
RALA (UniProt P11233) | -0.04
RBMX (UniProt P38159) | 0.034
SEC16A isoform 5 (UniProt O15027) | -0.119
RPS4X (UniProt P62701) | 0.01
RPLP0P6 (UniProt Q8NHW5) | 0.01

Compound: Cc1nc(Nc2n[nH]c3c2CN(C(=O)N[C@H](CN(C)C)c2ccccc2)C3(C)C)c2sccc2n1
Test: as above
Summary of the method: as §1

Target | log2 fold change
RAPGEF2, A0A2R8YGD3 | 0.027
RAB27A (UniProt P51159) | 0.02
RPL31 (UniProt P62899) | -0.034
RBBP7 isoform 2 (UniProt Q16576) | -0.019
RAP1GAP isoform 4 (UniProt P47736) | -0.015
RBM22 (UniProt Q9NW64) | 0.024
RABGGTB (UniProt P53611) | 0.003
RNF113A (UniProt O15541) | -0.004
RPS6KA3 (UniProt P51812) | 0.17
SERINC3 (UniProt Q13530) | 0.023
RRM1 (UniProt P23921) | 0.008
RDH11 (UniProt Q8TC12) | -0.05
RABEPK (UniProt Q7Z6M1) | 0.005
RAE1 (UniProt P78406) | 0.042
RNPC3 (UniProt Q96LT9) | 0.069
SAR1A (UniProt Q9NR31) | 0.164
SCML2 (UniProt Q9UQR0) | 0.004

Target | log2 fold change
RIOK3 (UniProt O14730) | -0.027
RBM23 isoform 2 (UniProt Q86U06) | 0.021
RAF1 isoform 2 (UniProt P04049) | -0.005
RTN4IP1 (UniProt Q8WWV3) | -0.34 (active)
RAD54L2 (UniProt Q9Y4B4) | -0.03
RAP1B (UniProt F5GZG1) | -0.066
RFC2 (UniProt P35250) | -0.018
RBBP7 (UniProt Q16576) | -0.002
RIPK1 (UniProt Q13546) | -0.014
SDHC (UniProt Q99643) | 0.056
RPS6KB1 (UniProt P23443) | 0.077
RALA (UniProt P11233) | -0.001
RBMX (UniProt P38159) | -0.079
SEC16A isoform 5 (UniProt O15027) | 0.008
RPS4X (UniProt P62701) | -0.023
RPLP0P6 (UniProt Q8NHW5) | -0.027

Compound: Cc1nc(Nc2ncc(C(=O)Nc3c(C)cccc3Cl)s2)cc(N2CCN(CCO)CC2)n1 [dasatinib]
Test: as above
Summary of the method: as §1

Target | log2 fold change
RAPGEF2, A0A2R8YGD3 | 0.052
RAB27A (UniProt P51159) | 0.022
RPL31 (UniProt P62899) | 0.046
RBBP7 isoform 2 (UniProt Q16576) | -0.005
RAP1GAP isoform 4 (UniProt P47736) | 0
RBM22 (UniProt Q9NW64) | -0.072
RABGGTB (UniProt P53611) | 0.017
RNF113A (UniProt O15541) | -0.015
RPS6KA3 (UniProt P51812) | -0.065
SERINC3 (UniProt Q13530) | 0.026
RRM1 (UniProt P23921) | -0.026
RDH11 (UniProt Q8TC12) | -0.075
RABEPK (UniProt Q7Z6M1) | 0.005
RAE1 (UniProt P78406) | 0.002
RNPC3 (UniProt Q96LT9) | 0.042
SAR1A (UniProt Q9NR31) | 0.017
SCML2 (UniProt Q9UQR0) | -0.014

Target | log2 fold change
RIOK3 (UniProt O14730) | -0.05
RBM23 isoform 2 (UniProt Q86U06) | -0.004
RAF1 isoform 2 (UniProt P04049) | 0.169
RTN4IP1 (UniProt Q8WWV3) | -0.046
RAD54L2 (UniProt Q9Y4B4) | -0.053
RAP1B (UniProt F5GZG1) | 0.05
RFC2 (UniProt P35250) | -0.027
RBBP7 (UniProt Q16576) | 0.029
RIPK1 (UniProt Q13546) | 0.087
SDHC (UniProt Q99643) | -0.001
RPS6KB1 (UniProt P23443) | -0.003
RALA (UniProt P11233) | 0.017
RBMX (UniProt P38159) | -0.029
SEC16A isoform 5 (UniProt O15027) | -0.007
RPS4X (UniProt P62701) | 0.025
RPLP0P6 (UniProt Q8NHW5) | 0.018
